Measured values: PubChem BioAssay (NCI)
This is part of a sample that, as a whole, favours compounds with a hit. Of some 83,000 tested, about 20% had one in any assay.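 Each cell line was grown in a 96-well plate and treated with one concentration of compound for 48 hours. Values below 10 were considered active.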 Active and inactive are the calls of the source.

Assays:
Experiment in all cases: NCI-60 one-dose screen, 48 h (100 = growth as untreated, 0 = no growth, -100 = all killed)
Details in all cases: 10 µM unless noted
[1] = tested on: SR leukemia
[2] = tested on: RPMI-8226 leukemia
[3] = tested on: OVCAR-8 ovarian
[4] = tested on: OVCAR-5 ovarian
[5] = tested on: OVCAR-4 ovarian
[6] = tested on: SK-OV-3 ovarian
[7] = tested on: IGROV1 ovarian
[8] = tested on: OVCAR-3 ovarian
[9] = tested on: HS 578T breast
[10] = tested on: NCI/ADR-RES ovarian

Measured: growth

C(=N\Nc1ccc2ccccc2n1)/c1ccccn1
active: [1] 6.86% | [7] 2.7%
inactive: [2] 25.1% | [3] 18.5% | [4] 47.4% | [5] 22.2% | [6] 26.1% | [8] 44.7% | [9] 38.4% | [10] 18.6%

CC(O)C(O)C(O)C(O)C(O)C(=O)NNc1ccccc1 (stereo not given)
inactive: [1] 49.7% | [2] 99.1% | [3] 96.4% | [4] 84.6% | [5] 96.5% | [6] 99.5% | [7] 80% | [8] 99.4% | [9] 91.2% | [10] 84.2%

CCOc1ccc2c(c1)/C(=C\C=C\C1CC(C)C3CC(OCC)CCC3N1CC)CC(C)N2CC (stereo not given)
inactive: [4] 33.6% | [5] 15.4% | [6] 14.9% | [7] 32.4% | [9] 63.6% | [10] 60.8%
active: [1] -47.6% | [2] -52.2% | [3] 6.8% | [8] 8.69%

CCOc1ccc(Nc2nc3c(s2)C(=O)c2ccccc2C3=O)cc1
inactive: [1] 46.6% | [2] 51% | [3] 68.4% | [4] 112% | [5] 65.5% | [6] 103% | [7] 82.2% | [8] 53.9% | [9] 96.8% | [10] 75.2%

Oc1c(Cl)cc(Cl)cc1C(c1cc(Cl)cc(Cl)c1O)C(Cl)(Cl)Cl
inactive: [5] 20.4%
active: [1] 9.73% | [2] -9.94% | [3] -0.45% | [4] 1.83% | [6] -16.7% | [7] -15.7% | [8] -7.63% | [9] -11.5% | [10] -15.7%

O=C1/C(=C/c2ccccc2)CCC/C1=C\c1ccccc1
inactive: [1] 67.4% | [3] 91.7% | [4] 120% | [5] 94.1% | [6] 99.6% | [7] 80% | [8] 65.1% | [9] 101% | [10] 95.2%
active: [2] -3.31%

O=C1c2ccccc2Cc2cccc(Cl)c21
inactive: [1] 64.1% | [2] 106% | [3] 108% | [4] 93.9% | [5] 108% | [6] 98% | [7] 88.7% | [8] 108% | [9] 112% | [10] 96%

O=C(Nc1ccc(Cl)c(Cl)c1)OCc1ccco1
inactive: [1] 25.7% | [2] 51.3% | [3] 47.1% | [4] 76.5% | [5] 64% | [6] 83.3% | [7] 52.7% | [8] 47% | [9] 20.5% | [10] 34.4%

CCN(CC)CC(O)c1cc(-c2ccc(Cl)cc2)nc2cc(Cl)ccc12 (stereo not given)
inactive: [2] 34.4% | [3] 38% | [4] 14.2% | [5] 53.3% | [6] 60% | [7] 10.3% | [8] 56.8% | [9] 40.6% | [10] 29.8%
active: [1] -12.3%

OC(Cc1cc(CC(O)(C(F)(F)F)C(F)(F)F)nc(CC(O)(C(F)(F)F)C(F)(F)F)c1)(C(F)(F)F)C(F)(F)F
inactive: [4] 16.1% | [7] 20.4%
active: [1] 4.85% | [2] -7.53% | [3] 9.71% | [5] 6.38% | [6] -16.8% | [8] -3.61% | [9] 5.53% | [10] 3.76%

O=C/C=C/c1ccc([N+](=O)[O-])cc1
inactive: [1] 87.1% | [2] 102% | [3] 100% | [4] 107% | [5] 104% | [6] 89.5% | [7] 101% | [8] 104% | [9] 100% | [10] 99.6%

Oc1c(Cl)cc(Cl)cc1C=NCC1CCC(CN=Cc2cc(Cl)cc(Cl)c2O)CC1 (stereo not given)
inactive: [1] 52.3% | [2] 76.7% | [3] 90% | [4] 114% | [5] 75.2% | [6] 88.5% | [7] 69.6% | [8] 83.5% | [9] 92.7% | [10] 85.2%

O=C1C=CC(=O)N1c1cc(Cl)c(Cl)cc1Cl
inactive: [1] 81.5% | [2] 99.8% | [3] 102% | [4] 117% | [5] 98.8% | [6] 91.6% | [7] 93.7% | [8] 111% | [9] 137% | [10] 104%

O=C(O)c1ccc2c(c1)C(=O)c1ccccc1C2=O
inactive: [1] 86.4% | [2] 102% | [3] 98.9% | [4] 101% | [5] 96.7% | [6] 98.8% | [7] 116% | [8] 99.3% | [9] 95.6% | [10] 105%

COc1cc([C@@H]2c3cc4c(cc3[C@H](OC3OC5COC(c6ccccc6)OC5C(O)C3O)[C@H]3COC(=O)[C@H]23)OCO4)cc(OC)c1OC (stereo not given in full)
active: [1] -25.4% | [2] -21.4% | [7] -45.7% | [9] -30% | [10] -38.9%
inactive: [3] 29.4% | [4] 38.1% | [5] 45.3% | [6] 83.1% | [8] 61.8%

OC(c1cc(C23CC4CC(CC(C4)C2)C3)nc2c(Cl)cc(Cl)cc12)C1CCCCN1 (stereo not given)
active: [1] -60.1% | [2] -45.4% | [3] -53.9% | [4] -56% | [5] -78.2% | [6] -10.3% | [7] -61.7% | [8] -89.9% | [9] -49.9% | [10] -51.2%

Oc1c(C(Nc2ccccc2)c2ccccc2)ccc2cccnc12 (stereo not given)
inactive: [1] 27.3% | [2] 37.3% | [3] 19.8% | [4] 59.5% | [5] 33.2% | [6] 40.5% | [7] 41.3% | [8] 24.3% | [9] 70.4% | [10] 16.8%

CCCCCCCCCCCCCCCCCC1=NCCCN1CCO
inactive: [1] 95.6% | [2] 103% | [3] 101% | [4] 98.5% | [5] 112% | [6] 97.6% | [7] 105% | [8] 114% | [9] 101% | [10] 105%

Cc1cc2cccnc2c2ncccc12
active: [1] 6.21% | [6] 1.57%
inactive: [2] 13.4% | [3] 13% | [4] 45.6% | [5] 14.4% | [7] 29.1% | [8] 33.8% | [9] 61.3% | [10] 11.2%

CC1(C)OC2C(COC(c3ccccc3)(c3ccccc3)c3ccccc3)OC(c3c[nH]c4c(N)ncnc34)C2O1 (stereo not given)
inactive: [1] 28.3% | [2] 27.4% | [3] 56.1% | [4] 82.9% | [5] 50.1% | [6] 70% | [7] 75.5% | [8] 53.8% | [9] 77.5% | [10] 86.9%

S=C(SSC(=S)N1CCOCC1)N1CCOCC1
inactive: [1] 31.4% | [2] 76.9% | [3] 96.8% | [4] 106% | [5] 65.7% | [6] 102% | [7] 29.1% | [8] 74.6% | [9] 97.7% | [10] 106%

NCCCN(CCCN)CCCNCc1c2ccccc2c(CNCCCN(CCCN)CCCN)c2ccccc12
inactive: [1] 96.6% | [2] 91.7% | [3] 98.5% | [4] 108% | [5] 99.8% | [6] 100% | [7] 114% | [8] 107% | [9] 92.6% | [10] 93.9%

OCCOSCCO
inactive: [1] 90.1% | [2] 133% | [3] 106% | [4] 99.5% | [5] 102% | [6] 117% | [7] 112% | [8] 120% | [9] 115% | [10] 113%

CCCOS(=O)(=O)c1ccccc1
inactive: [1] 108% | [2] 71.2% | [3] 104% | [4] 93% | [5] 123% | [6] 91.9% | [7] 104% | [8] 107% | [9] 126% | [10] 110%

O=[N+]([O-])c1ccc([I+]c2ccccc2)cc1
active: [3] -27.6% | [4] -85.8% | [5] -91% | [8] -15.3% | [9] 1.04%
inactive: [1] 17.7% | [2] 41.6% | [6] 50.2% | [7] 43.4% | [10] 28.9%

O=C(NOC(=O)c1ccccc1)c1ccccc1
inactive: [1] 84.5% | [2] 75.7% | [3] 119% | [4] 109% | [5] 105% | [6] 109% | [7] 107% | [8] 115% | [9] 83.5% | [10] 93.7%

CC(=O)OC1CC2CCC1(C)C2(C)C (stereo not given)
inactive: [1] 97.6% | [2] 108% | [3] 98.9% | [4] 94.9% | [5] 113% | [6] 111% | [7] 106% | [8] 103% | [9] 103% | [10] 108%

NC(CS/C(Cl)=C/Cl)C(=O)O (stereo not given)
inactive: [1] 96% | [2] 36.2% | [3] 64.6% | [4] 99.8% | [5] 101% | [6] 94% | [7] 96.4% | [8] 102% | [9] 104% | [10] 86.2%
